Sampled rows, rich in hits. Any-hit rate of the full collection: about 10%.
Six1-Eya2 inh = inhibitors of human Six1/Eya2 interaction; Q15475+O00167; AlphaScreen GST-Six1/His-Eya2 binding, biochemical; active compounds read low; activity change, % (concentration not given with the values); hit rate 0.56% among 360,000; in the data active means activity change below about -65%; inconclusive means mostly about -30% to -63%; further: on the % scale 0 is the no-effect control and ±100 the full control effect
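Homogeneous AlphaScreen proximity assay pairing GST-Six1 with His-tagged Eya2 (added as 5X mix: 250 nM and 500 nM) in 50 mM Tris pH 8.0, 300 mM NaCl, 1 mM TCEP. Glutathione donor and nickel acceptor beads; 1 h, 37 °C, dark.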
JMJD2A Tudor inh = JMJD2A Tudor domain (human) inhibition; AlphaScreen JMJD2A-Tudor / H3K4me3 peptide binding; O75164; hit rate 4.4% among 390,000; Potency, µM (top dose mostly 114 µM), inactives show at the highest dose activity change, negative = inhibition, usual class: inhibitors; further: potency means the concentration at half of the fitted maximal effect; on the % scale 0 is the no-effect control and ±100 the full control effect; nearly all actives have a fitted effect of over 50% in size
HP1b chromo inh = inhibitors of HP1-beta chromodomain binding to methylated histone tails; Potency, µM (highest dose often 114 µM), without a hit: at the highest dose activity change, negative = inhibition, usual class: inhibitors; AID 540317; P83916; AlphaScreen HP1-beta / biotin-H3K9me3 peptide binding; hit rate 0.56% among 390,000; further: potency means the concentration at half of the fitted maximal effect; nearly all actives have a fitted effect of over 70% in size
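HP1-beta protein (50 nM final) preincubated 30 min at room temperature with biotinylated H3(1-18)K9me3 peptide (50 nM) in PBS pH 7.4, 0.01% Tween-20, then compound added for 30 min. AlphaScreen streptavidin donor/nickel chelate acceptor beads (10 ug/mL final), 30 min dark, luminescence read.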
G9a inh = inhibitors of human histone lysine methyltransferase G9a | Q96KQ7 | Potency, µM (series often up to 102 µM), for inactives: top-dose activity, negative = inhibition, usual class: inhibitors | G9a H3K9 monomethylation, AlphaScreen, 2 h | hit rate 8.8% among 350,000; further: potency means the concentration at half of the fitted maximal effect; on the % scale 0 is the no-effect control and ±100 the full control effect; nearly all actives have a fitted effect of over 75% in size
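Step 1: enzyme (final 20 nM) with compound, 15 min RT. Step 2: substrate peptide 500 nM and SAM 20 uM, 2 h RT. Step 3: anti-H3K9me1 antibody and AlphaScreen beads, 10 min, then plate read.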
BAZ2B block = inhibitors of human BAZ2B bromodomain; hit rate 4.4% among 360,000; AlphaScreen BAZ2B-H3K14Ac peptide displacement; AID 504333; Q9UIF8; Potency, µM (series often up to 114 µM), inactives show top-dose activity change, negative = inhibition, usual class: inhibitors; further: potency means the concentration at half of the fitted maximal effect; on the % scale 0 is the no-effect control and ±100 the full control effect; nearly all actives have a fitted effect of over 60% in size
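BAZ2B 50 nM plus b-H3(5-23)K14Ac 50 nM, PBS pH 7.4/0.01% Tween-20, 30 min RT; compound added (max 110 uM), 30 min RT; streptavidin donor/Ni-chelate acceptor beads 10 ug/mL final, 20 min dark; AlphaScreen read.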
CtBP-E1A blk = CtBP/E1A binding inhibition; hit rate 0.49% among 340,000; AID 651724; activity change, % (concentration not given with the values); AlphaScreen GST-E1A/His-CtBP binding, 1536-well; active compounds read low; in the data active means activity change below about -65%; inconclusive means mostly about -30% to -63%; further: on the % scale 0 is the no-effect control and ±100 the full control effect
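Protein mix (5X: 125 nM each GST-E1A, His-CtBP) was incubated with pinned compound 2 h at 37 deg C in dark, in 50 mM Tris pH 8.0 buffer with 300 mM NaCl. Glutathione donor and nickel acceptor beads followed; AlphaScreen signal read after 1 h.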
Numbers without * were called inactive; ? = inconclusive; · = not tested or not shown; ! = a repeat was not active; [ ] = remark or other dose. Unless noted, the call rests on the fitted dose curve; in most records, active means well fitted inhibition curve with a large enough effect; inconclusive means small, poorly fitted or top-dose-only effect; inactive means no such curve, though single readings can be large or run the other way.

SMILES	Six1-Eya2 inh	JMJD2A Tudor inh	HP1b chromo inh	G9a inh	BAZ2B block	CtBP-E1A blk
O=C(Cc1ccc(Cl)cc1)NNS(=O)(=O)c1ccc([N+](=O)[O-])cc1	0	-16%	18%	-10%[59 µM]	7%	0
C#CCOCCOCCOCCNc1nc(N2CCN(C(=O)[C@H](CC(N)=O)n3cc(C(N)[C@@H](C)CC)nn3)CC2)nc(N2CCN(C(=O)[C@H](CCC(=O)O)n3cc([C@@H](N)CCCCN)nn3)CC2)n1 (some centres undefined)	-8	79µM*	14%	·	·	-10
O=C(O)CCCCCNc1nc(=S)[nH]c2ccccc12	-10	22µM*	5%	?	?	-3
COc1cc(CNCc2ccc(OC)c(OC)c2OC)cc(OC)c1	0	2.5µM*	-50%	?	50µM*	-7
Cc1ccc(S(=O)(=O)Nc2nnc(C(C)(C)C)s2)cc1	-1	-5%	-2%	4.5µM*	-6%	·
COc1ccc(C(=O)NC2(C(F)(F)F)NC(=O)N(CCCc3ccccc3)C2=O)cc1OC (centres undefined)	-3	79µM*	-1%	3%	-4%	1
CCn1c(=O)c(=O)n(CC)c2cc(N3CCCCC3)c(NC(=O)c3ccccc3OC)cc21	·	-1%	37%	-13%[59 µM]	-1%	·
CN1CCC(N(C)S(=O)(=O)c2ccc(NC(=O)COc3ccc(Cl)cc3)cc2)CC1	0	-19%	20%	16%[12.7 µM]	0%	-3
Cc1cccnc1NC(=O)c1ccc2nc(N)sc2c1	7	-2%	14%	40µM*	4%	4
O=C(CSc1ccc(-c2ccncc2)nn1)N1CCN(c2ccccc2)CC1	-4	-13%	25%	-1%[59 µM]	-19%	0
Cc1ccc(C(=O)Cn2c3c(sc2=N)CCCC3)cc1	·	·	·	-41%[59 µM]	·	·
Cc1ccc(-c2csc(NCCn3c(-c4ccncc4)nc4cc(C(F)(F)F)ccc43)n2)cc1	-8	-34%	20%	·	·	0
Cc1ccc(S(=O)(=O)N2CCOCC2)cc1C(=O)Nc1nc(-c2ccccn2)cs1	-85*	40µM*	?	·	·	3
CN1CCN(c2ncc3nc(-c4cccc(C#N)c4)c(=O)n(CCc4ccccc4)c3n2)CC1	·	·	·	9%[0.501 µM]	·	·
Cc1cc(C(=O)OCC(=O)N2CC(=O)Nc3ccccc32)c(C)n1-c1ccccc1	-24	56µM*	?	?	50µM*	-11
Cc1ccc2c(COC(=O)C3CC(=O)N(c4ccc5c(c4)OCCO5)C3)cc(=O)oc2c1 (centres undefined)	-6	-12%	16%	·	·	-4
Cc1cccc(C(=O)Nc2ccc3oc(-c4ccncc4)nc3c2)c1	·	-22%	72%	-35%[59 µM]	-16%	·
CCN1CCN(c2ccc(S(=O)(=O)N3CCCCC3)cc2NC(=O)Cc2ccc(OC)cc2)CC1	-4	-22%	6%	-6%[12.7 µM]	-10%	-18
CCOc1ccc(C2Nc3ccccc3-c3nnc(SCc4ccccc4)nc3O2)cc1OC (centres undefined)	·	-28%	15%	-69%[59 µM]	-38%	·
C=CCOc1ccc(/C=C/C(=O)OCC(=O)NCc2cccc(OC)c2)cc1	10	1%	23%	-4%[2.33 µM]	11%	-9
CN(CCCC(=O)Nc1ccccc1F)S(=O)(=O)c1ccc(F)cc1	1	0%	31%	0%	4%	6
CCOc1cccc(C(=O)NC(=S)Nc2cccc(NC(=O)c3ccccc3Cl)c2)c1	-21	-8%	6%	-47%[59 µM]	79µM*	-13
Cc1cccc(C)c1OCCOCCN1CCN(C)CC1	6	13µM*!	25µM*!	-42%[59 µM]	-29%	-4
O=C(/C=C/c1ccco1)NC(=S)Nc1ccc(Cl)cn1	-4	-30%	8%	40µM*	?	-5
COc1ccc(NC(=O)NC2COc3ccccc3C2)cc1Cl (centres undefined)	·	-19%	12%[57 µM]	-1%[59 µM]	1%	·
SMILES	Six1-Eya2 inh	JMJD2A Tudor inh	HP1b chromo inh	G9a inh	BAZ2B block	CtBP-E1A blk
CCN(CC)S(=O)(=O)c1cccc(C(=O)N/N=C/c2cc(OC)c(O)c(OC)c2)c1	?	-20%	15%	10µM*	1%	-24
Cc1cccc(NC(=O)C(Cc2ccccc2)N2Cc3ccccc3C2=O)c1C (centres undefined)	·	-15%	37%	-24%[59 µM]	-11%	·
O=C(CCN1C(=O)C2CCCCC2C1=O)Nc1cc([N+](=O)[O-])ccc1Cl (centres undefined)	4	1%	41%	9%[59 µM]	6%	4
O=C1C(Nc2ccc(O)cc2)=C/C(=N/S(=O)(=O)c2cccs2)c2ccccc21	-77*	20µM*	?	11µM*	7.9µM*	?
O=C(NCCO)/C(=C/c1ccco1)NC(=O)c1ccco1	1	-10%	23%	·	·	-20
COc1ccc(CCC(=O)N2CCN(S(=O)(=O)c3cccs3)CC2)cc1	8	-17%	14%	45µM*	2%	2
COc1ccccc1NC(=O)Cn1c(O)c(N=NC(=O)c2ccccc2O)c2ccccc21	-2	-35%	17%	45µM*	56µM*	2
COc1ccc(S(=O)(=O)N2CCC(C(=O)N[C@@H](C)C(=O)NC3CCCC3)CC2)cc1	2	22µM*	3%	·	3%	3
Clc1ccc(-n2ncc3c(NCCCn4ccnc4)ncnc32)cc1	-1	-24%	17%	25µM*	-33%	-4
C=CCNc1nc(C)c(C(C)=O)cc1C#N	-1	1%	47%	11%	50µM*	6
NC(=O)C1CCN(c2nc(-c3ccccc3N)cs2)CC1	·	-14%	49%	?	?	·
CC(C)[C@H](NC(=O)OC(C)(C)C)c1nnc(SCC(=O)Nc2ccc(Br)cc2)o1	-1	-21%	19%	-10%[12.7 µM]	10%	-8
CC(C)C(NC(=S)Nc1ccccc1)C(=O)O (centres undefined)	0	12%	49%	-2%	-23%	4
COc1ccccc1N1CCN(C(=O)C(=O)c2c[nH]c3ccccc23)CC1	-13	-31%	2%[57 µM]	7%	-30%	·
Cc1ccc(S(=O)(=O)c2[nH]c(-c3ccccc3)nc2SC(C)C(=O)O)cc1 (centres undefined)	·	-16%	22%	-11%[59 µM]	-20%	·
C#CCOCCOCCOCCNc1nc(N2CCN(C(=O)[C@H]([C@@H](C)CC)n3cc([C@@H](N)Cc4ccc(O)cc4)nn3)CC2)nc(N2CCN(C(=O)[C@H](CCCCN)n3cc([C@@H](N)CC(C)C)nn3)CC2)n1	·	·	·	?	79µM*	·
CCc1nnc(NC(=O)CSc2ccc(-c3ccc(C)cc3)nn2)s1	3	-34%	20%	50µM*	-28%	-1
